Records with an inconclusive call do not appear. Calls of active or inactive are those of the source. Calls follow the shape of the dose curve; as a rule, active = well fitted cell-killing curve with a large enough effect; inconclusive = small, poorly fitted or top-dose-only effect, or effect the other way; inactive = no such curve, though single readings can be large or run the other way.
Legend:
[1] = Quantitative High-Throughput drug screen in 47 multiple myeloma cell lines against the NCATS MIPE library collection: MM1R_ATCC cell viability assay (AID 1918981); also: nearly all actives have a fitted effect of over 35% in size
In short: (§1)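 qHTS format: cells plated (500/well), pin-dosed with MIPE 4.0 compounds, kept 48 h at 37 °C. Readout was CellTiter-Glo luminescence, median RLU.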

[2] = Quantitative High-Throughput drug screen in 47 multiple myeloma cell lines against the NCATS MIPE library collection: KMS28PE_JCRB cell viability assay (AID 1918983); also: nearly all actives have a fitted effect of over 35% in size
In short: as §1

[3] = Quantitative High-Throughput drug screen in 47 multiple myeloma cell lines against the NCATS MIPE library collection: L363_DSMZ cell viability assay (AID 1918984); also: nearly all actives have a fitted effect of over 40% in size
In short: as §1

[4] = Quantitative High-Throughput drug screen in 47 multiple myeloma cell lines against the NCATS MIPE library collection: KMS34_JCRB cell viability assay (AID 1918985); also: nearly all actives have a fitted effect of over 40% in size
In short: as §1

[5] = Quantitative High-Throughput drug screen in 47 multiple myeloma cell lines against the NCATS MIPE library collection: U266_ATCC cell viability assay (AID 1919864); also: nearly all actives have a fitted effect of over 35% in size
In short: as §1

[6] = Quantitative High-Throughput drug screen in 47 multiple myeloma cell lines against the NCATS MIPE library collection: XG6_PLB cell viability assay (AID 1919865); also: nearly all actives have a fitted effect of over 40% in size
In short: as §1

[7] = Quantitative High-Throughput drug screen in 47 multiple myeloma cell lines against the NCATS MIPE library collection: XG1_PLB cell viability assay (AID 1919866); also: nearly all actives have a fitted effect of over 35% in size
In short: as §1

[8] = Quantitative High-Throughput drug screen in 47 multiple myeloma cell lines against the NCATS MIPE library collection: VP6_DJ cell viability assay (AID 1919867); also: nearly all actives have a fitted effect of over 40% in size
In short: as §1

[9] = Quantitative High-Throughput drug screen in 47 multiple myeloma cell lines against the NCATS MIPE library collection: PCM6_Riken cell viability assay (AID 1919870); also: nearly all actives have a fitted effect of over 30% in size
In short: as §1

[10] = Quantitative High-Throughput drug screen in 47 multiple myeloma cell lines against the NCATS MIPE library collection: RPMI8226_ATCC cell viability assay (AID 1919871); also: nearly all actives have a fitted effect of over 30% in size
In short: as §1

[11] = Quantitative High-Throughput drug screen in 47 multiple myeloma cell lines against the NCATS MIPE library collection: OPM2_DSMZ cell viability assay (AID 1919872); also: nearly all actives have a fitted effect of over 30% in size
In short: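 CellTiter-Glo ATP luminescence gave viability after 48 h compound treatment at 37C of 500 multiple myeloma cells per well. Normalisation used DMSO-only wells as 100% and media-only wells as 0% viability; primary qHTS of approved and investigational drugs.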

[12] = Quantitative High-Throughput drug screen in 47 multiple myeloma cell lines against the NCATS MIPE library collection: KMS11_JCRBsus cell viability assay (AID 1919873); also: nearly all actives have a fitted effect of over 50% in size
In short: as §1

[13] = Quantitative High-Throughput drug screen in 47 multiple myeloma cell lines against the NCATS MIPE library collection: KMS28BM_JCRB cell viability assay (AID 1919874); also: nearly all actives have a fitted effect of over 35% in size
In short: as §1

[14] = Quantitative High-Throughput drug screen in 47 multiple myeloma cell lines against the NCATS MIPE library collection: OCIMY7_PLB cell viability assay (AID 1918987); settings: OCI-MY7 myeloma viability, CellTiter-Glo ATP, 48 h; viability (% of DMSO): at 45.8 µM (top of the series); also: nearly all actives have a fitted effect of over 65% in size
In short: as §1

[15] = Quantitative High-Throughput drug screen in 47 multiple myeloma cell lines against the NCATS MIPE library collection: OCIMY5_PLB cell viability assay (AID 1918988); also: nearly all actives have a fitted effect of over 65% in size;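 as to viability, % of control: 100% = DMSO-treated wells and 0% = wells with media alone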
In short: as §1

[16] = Quantitative High-Throughput drug screen in 47 multiple myeloma cell lines against the NCATS MIPE library collection: OPM1_PLB cell viability assay (AID 1918989); also: nearly all actives have a fitted effect of over 40% in size
In short: as §1

[17] = Quantitative High-Throughput drug screen in 47 multiple myeloma cell lines against the NCATS MIPE library collection: SKMM1_PLB cell viability assay (AID 1919863); settings: SKMM1 myeloma viability, CellTiter-Glo ATP, 48 h; viability: active compounds read low; also: nearly all actives have a fitted effect of over 35% in size
In short: as §1

[18] = Quantitative High-Throughput drug screen in 47 multiple myeloma cell lines against the NCATS MIPE library collection: PE2_PLB cell viability assay (AID 1919869); also: nearly all actives have a fitted effect of over 35% in size
In short: as §1

[19] = Quantitative High-Throughput drug screen in 47 multiple myeloma cell lines against the NCATS MIPE library collection: UTMC2_PLB cell viability assay (AID 1919868); settings: CellTiter-Glo ATP luminescence, 48 h; viability (% of DMSO control): at 45.8 µM (top of the series); also: nearly all actives have a fitted effect of over 55% in size
In short: as §1
Potency is read from the fitted curve at half-maximal effect.

CC(=O)O[C@]1(C(C)=O)CC[C@H]2[C@@H]3C=C(C)C4=CC(=O)CC[C@]4(C)[C@@H]3CC[C@@]21C
inactive: Potency [2] | Potency [4] | Potency [11] | Potency [12] | Potency [13]
active: Potency [1] 11800 nM | Potency [3] 9350 nM | Potency [5] 8330 nM | Potency [6] 4180 nM | Potency [7] 6620 nM | Potency [8] 7430 nM | Potency [9] 6620 nM | Potency [10] 14800 nM

CN(C)c1ccc(C(=O)NCCCCCCC(=O)NO)cc1
active: Potency [1] 590 nM | Potency [2] 935 nM | Potency [3] 83.3 nM | Potency [14] 590 nM | Potency [15] 469 nM | Potency [16] 296 nM | Potency [17] 1480 nM | Potency [5] 1180 nM | Potency [6] 1870 nM | Potency [7] 1180 nM | Potency [8] 148 nM | Potency [18] 2350 nM | Potency [9] 662 nM | Potency [11] 935 nM | Potency [12] 743 nM | Potency [13] 526 nM

CNC(=O)Nc1ccc(-c2nc(N3CC4CCC(C3)O4)c3cnn(C4CCC5(CC4)OCCO5)c3n2)cc1
active: Potency [1] 41.8 nM | Potency [2] 3.7 nM | Potency [4] 18.7 nM | Potency [14] 3720 nM | Potency [15] 833 nM | Potency [16] 11.8 nM | Potency [17] 16.6 nM | Potency [9] 66.2 nM | Potency [11] 20.9 nM | Potency [13] 7.4 nM

COc1cc(C[C@@H](CO)[C@H](CO)Cc2ccc(O)c(OC)c2)ccc1O
inactive: Potency [2] | Potency [4] | viability [17] 127% | Potency [11] | Potency [12] | Potency [13]
active: Potency [1] 1320 nM | Potency [3] 5900 nM | Potency [14] 1050 nM | Potency [16] 935 nM | Potency [5] 469 nM | Potency [6] 209 nM | Potency [7] 418 nM | Potency [8] 372 nM | Potency [18] 2350 nM | Potency [9] 132 nM

CC(C)(C)[C@H](NC(=O)c1ccc(N)c(Cl)c1)C(=O)N1CCC[C@@H]1C(=O)N[C@H](C#N)CC(=O)O
active: Potency [8] 834 nM
inactive: viability (% of control) [1] 128% [at 3.51 µM] | viability, % of DMSO control [2] 131% [at 3.51 µM] | viability (% of control) [3] 111% [at 3.51 µM] | viability, % of control [15] 135% [at 3.51 µM] | viability (% of control) [16] 141% [at 3.51 µM] | viability [17] 125% | viability (% of DMSO control) [5] 129% [at 3.51 µM] | viability (% of control) [6] 104% [at 3.51 µM] | viability (% of DMSO control) [19] 157% [at 3.51 µM] | viability (% of control) [18] 118% [at 3.51 µM] | viability (% of control) [9] 122% [at 3.51 µM] | viability (% of DMSO) [11] 102% [at 3.51 µM] | viability (% of control) [12] 102% [at 3.51 µM]

Cc1cc(Nc2ncc3c(n2)N(C)C(=O)N(c2cc(NC(=O)c4cccc(C(F)(F)F)c4)ccc2C)C3)n(C)n1
active: Potency [1] 1320 nM | Potency [2] 1320 nM | Potency [3] 1320 nM | Potency [14] 526 nM | Potency [16] 235 nM | Potency [5] 1320 nM | Potency [6] 935 nM | Potency [7] 2350 nM | Potency [8] 935 nM | Potency [19] 418 nM | Potency [18] 743 nM | Potency [9] 1870 nM | Potency [11] 743 nM | Potency [12] 235 nM | Potency [13] 3320 nM

COc1ccc(C[C@@H](C)[C@@H](C)Cc2ccc(OC)c(OC)c2)cc1OC
active: Potency [1] 1050 nM | Potency [2] 332 nM | Potency [3] 166 nM | Potency [14] 296 nM | Potency [15] 469 nM | Potency [16] 264 nM | Potency [17] 372 nM | Potency [5] 935 nM | Potency [6] 264 nM | Potency [7] 187 nM | Potency [8] 833 nM | Potency [18] 332 nM | Potency [9] 332 nM | Potency [10] 1180 nM | Potency [11] 469 nM | Potency [12] 132 nM

CC(C)(C)c1nc2c3cc[nH]c(=O)c3c3cc(F)ccc3c2[nH]1
active: Potency [1] 2640 nM | Potency [2] 6620 nM | Potency [4] 1660 nM | Potency [14] 332 nM | Potency [15] 1870 nM | Potency [16] 743 nM | Potency [17] 935 nM | Potency [5] 1870 nM | Potency [6] 1320 nM | Potency [18] 833 nM | Potency [9] 743 nM | Potency [10] 2960 nM | Potency [11] 1660 nM | Potency [12] 662 nM | Potency [13] 2090 nM

CCc1c(O)cc(O)c(C(=O)c2ccc(OCCN3CCOCC3)c(OC)c2)c1CC(=O)N(CCOC)CCOC
active: Potency [1] 1180 nM | Potency [2] 1180 nM | Potency [4] 1660 nM | Potency [14] 3320 nM | Potency [15] 469 nM | Potency [16] 662 nM | Potency [17] 1320 nM | Potency [5] 1050 nM | Potency [6] 1480 nM | Potency [8] 1180 nM | Potency [19] 935 nM | Potency [18] 833 nM | Potency [9] 1320 nM | Potency [12] 935 nM | Potency [13] 1320 nM

C[C@H]1[C@@H](OC(=O)CCC(=O)O)O[C@@H]2O[C@@]3(C)CC[C@@H]4[C@H](C)CC[C@@H]1[C@@]24OO3
active: Potency [1] 14800 nM | Potency [2] 5260 nM | Potency [4] 1320 nM | Potency [14] 833 nM | Potency [15] 4690 nM | Potency [16] 2960 nM | Potency [17] 4690 nM | Potency [5] 16600 nM | Potency [6] 4690 nM | Potency [7] 10500 nM | Potency [19] 4690 nM | Potency [18] 5260 nM | Potency [9] 5900 nM | Potency [12] 1320 nM | Potency [13] 14800 nM

From PubChem BioAssay (NCATS)
